Results as given in PubChem BioAssay.
Several values for one entry are separate records, joined by “and”; a condition that tells them apart may be missing. Identical values can stand only once. Activity calls are given as the source filed them. Unless noted, no rule for the calls is given here.

Legend:
[1] = liver-stage malaria parasite growth inhibition, primary screen, cell-based, HepG2, luciferase luminescence, HepG2 viability (AID 624349; in the data active = parasite load remaining mostly below about 12%, no sharp cut-off; inactive = mostly above about 10%;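 also: 100% = mean of DMSO negative control wells on the same plate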); settings: P. berghei liver stage in HepG2, luciferase luminescence, concentration not given here; parasite load remaining: stronger effect = lower value; viability: measured here: HepG2 viability without parasites
[2] = Cy5 fluorescence interference with SSB-bound oligo, artefact control for HCV NS3 helicase inhibitor project, biochemical, NIH Clinical Collection, E. coli SSB (AID 743268)
[3] = test system: Hepatitis C virus NS3 helicase; assay: HCV NS3 helicase inhibitors, primary screen, biochemical, fluorescence polarization, NIH Clinical Collection (AID 743270); settings: NS3 helicase binding to Cy5-dT15 DNA, stronger effect = higher value, concentration not given here
[4] = target: Single-stranded DNA-binding protein (Escherichia coli (strain K12)) (UniProt P0AGE0); assay: E. coli SSB displacement from DNA, counter-screen for HCV NS3 helicase inhibitor project, biochemical, fluorescence polarization, NIH Clinical Collection (AID 743271; in the data active = inhibition above about 28%); settings: stronger effect = higher value, concentration not given here
[5] = fluorescence interference in NS3h assay format, artefact control for HCV NS3 helicase inhibitor project, biochemical, NIH Clinical Collection (AID 743272); settings: fluorescence interference counterscreen, stronger effect = lower value;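 also: HCV NS3 helicase with a Cy5 labelled single stranded DNA probe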
[6] = stimulators of nuclear beta-catenin in C2C12, primary screen, imaging, WNT3A-conditioned medium, mouse C2C12, NPC library (AID 1117326; in the data active = nuclear beta-catenin stimulation mostly above about 4.2%, no sharp cut-off; inactive = mostly below about 10%); settings: stronger effect = higher value
[7] = stimulators of insulin release from INS-1E, primary screen, cell-based, 5 mM glucose, NPC library (AID 1117329;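 active = compound raises insulin release from rat beta cells at 5 mM glucose, no numeric limit stated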); settings: rat INS-1E insulin secretion, at 10 µM, stronger effect = higher value
[8] = growth inhibition of GSK3B-pretreated HCT116 cells – cell-based, CellTiter-Glo, 0.2 to 20 µM (AID 1117336;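 active = compounds lowering colon cancer cell viability after pretreatment blocking the GSK3B kinase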); settings: HCT116 viability after GSK3B inhibitor, at 20 µM, stronger effect = higher value
[9] = inhibition of endothelial tube formation, primary screen, imaging, VEGF stimulated, CD31 staining, tube area, NPC library (AID 1117340;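 active = compound that reduces growth-factor-driven endothelial tube area in a mixed cell culture, no cutoff stated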); settings: VEGF-stimulated ADSC/ECFC co-culture, at 10 µM, stronger effect = higher value
[10] = glucagon-like peptide 1 release enhancers, primary assay, NCI-H716 cell line, NPC library (AID 1117341;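 active = compound raises GLP1 secretion from the human gut endocrine cells, with no numeric limit stated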); settings: NCI-H716 cells, at 10 µM, stronger effect = higher value
[11] = HCT116 colon cancer cell growth inhibition, primary screen, CellTiter-Glo luminescence, NPC library (AID 1117342;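 active = compounds that lower survival of HCT116 colon cancer cells in the luminescence readout, no numeric limit stated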); settings: at 20 µM (top of the series)
[12] = CellTiter-Glo luminescent readout of SW480 viability loss, NPC library primary (AID 1117343;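 active = compounds that lower viability of the colon cancer cells in the luminescence readout, with no numeric limit stated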); settings: CellTiter-Glo luminescence; at 20 µM (top of the series)
[13] = decreased DLD-1 cellular survival, CellTiter-Glo luminescent readout, NPC compound collection, primary HTS (AID 1117346;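 active = compounds that lower survival of DLD-1 colon cancer cells in the luminescence readout, no cutoff given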); settings: DLD-1 viability, CellTiter-Glo luminescence; at 20 µM (top of the series)
[14] = target: 6-phosphogluconate dehydrogenase, decarboxylating (Homo sapiens) (UniProt P52209); assay: 6PGD enzyme inhibitors, primary screen, biochemical, human, recombinant enzyme, NADPH absorbance (AID 1159550;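 active = at least 20% inhibition of 6-phosphogluconate dehydrogenase activity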); settings: recombinant 6PGD, NADPH absorbance 341 nm; at 10 µM; stronger effect = higher value
[15] = sensitizers of A549 cells to miR-34 induction, primary screen, imaging, A549 dox-inducible miR-34, nuclei and caspase counts (AID 1347080;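 active = compounds whose cell count with miR-34 switched on is under 0.7 times the count with it off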); settings: A549 miR-34 inducible, Hoechst nuclei count, 48 h
[16] = target: NAD(+) hydrolase SARM1 (Homo sapiens) (UniProt Q6SZW1); assay: SARM1 TIR NADase inhibitors, cell lysate, NAD-Glo luminescence (AID 1508614;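 active = compound whose remaining NAD level is above about 45 nM, limit read from the data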;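 also: higher remaining NAD means stronger inhibition of SARM1 NADase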); settings: SAM-TIR HEK293T lysate NADase, at 1 µM, stronger effect = higher value
[17] = target: Mitogen-activated protein kinase 7 (Homo sapiens) (UniProt Q13164); assay: ERK5 transactivation activators in reporter cells, primary screen, cell-based, HTS (AID 1508626;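 active = luciferase signal above three times the same-plate solvent-only control wells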;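 also: luciferase driven by Gal4-ERK5 fusion binding five Gal4 sites before minimal TATA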); settings: HeLa Gal4-ERK5 transactivation, 18 h, at 5 µM, stronger effect = higher value
F380Y = assay: modulators of BK channel variants, profiling panel, selectivity assay, cell-based, U2OS BacMam, thallium flux, beta subunits (AID 1259406;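 active = thallium flux through the channel raised or lowered by more than 3 SD from vehicle-only wells, actives on both sides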;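 also: initial slope of Thallos dye fluorescence rise after thallium is added; log ratio against the mean of 0.3% DMSO vehicle wells on the same plate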); settings: at 30 µM
[18] = differential killing of epithelial or mesenchymal cells, primary screen, imaging, PC-3E GFP, TEM4-18 mCherry, co-culture (AID 1345086;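 active = compounds killing one labelled cell type while sparing the other, by normalised counts and ratio limits, not self-fluorescent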;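 as to all read-outs here: cells exposed to compound for 72 h before imaging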;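 as to red/green cell ratio (normalised): normalised mesenchymal count divided by normalised epithelial count so high means epithelial killing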); settings: imaging cell counts, at 1 µM; for red/green cell ratio (normalised): actives lie on both sides, counts scaled to control wells, 1 = unselective
[19] = survival rescue of mitochondrial mutant cells in low glucose, primary screen, MELAS cybrids, Rieske KO mouse fibroblasts, CellTiter-Glo (AID 1508586;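 active = mean z-score across replicates of 1.96 or higher in either the MELAS or the Rieske mutant cell line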;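 also: z relative to plate mean and SD of compound and empty wells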)
[20] = stronger effect = lower value, cell number ratio, induced over uninduced
[21] = measured here: relative caspase fold change +Dox/-Dox
[22] = measured here: total cells with miR-34 induction, stronger effect = lower value
[23] = measured here: total cells without miR-34 induction
[24] = measured here: epithelial PC-3E GFP cell survival
[25] = measured here: mesenchymal TEM4-18 mCherry cell survival
[26] = MELAS cybrid survival, CellTiter-Glo 48 h, stronger effect = higher value
[27] = Rieske KO mouse fibroblast survival, CellTiter-Glo 72 h

Chain of NAD(+) hydrolase SARM1 (Homo sapiens) (Q6SZW1 whole entry, looked up, the tested form may be a part): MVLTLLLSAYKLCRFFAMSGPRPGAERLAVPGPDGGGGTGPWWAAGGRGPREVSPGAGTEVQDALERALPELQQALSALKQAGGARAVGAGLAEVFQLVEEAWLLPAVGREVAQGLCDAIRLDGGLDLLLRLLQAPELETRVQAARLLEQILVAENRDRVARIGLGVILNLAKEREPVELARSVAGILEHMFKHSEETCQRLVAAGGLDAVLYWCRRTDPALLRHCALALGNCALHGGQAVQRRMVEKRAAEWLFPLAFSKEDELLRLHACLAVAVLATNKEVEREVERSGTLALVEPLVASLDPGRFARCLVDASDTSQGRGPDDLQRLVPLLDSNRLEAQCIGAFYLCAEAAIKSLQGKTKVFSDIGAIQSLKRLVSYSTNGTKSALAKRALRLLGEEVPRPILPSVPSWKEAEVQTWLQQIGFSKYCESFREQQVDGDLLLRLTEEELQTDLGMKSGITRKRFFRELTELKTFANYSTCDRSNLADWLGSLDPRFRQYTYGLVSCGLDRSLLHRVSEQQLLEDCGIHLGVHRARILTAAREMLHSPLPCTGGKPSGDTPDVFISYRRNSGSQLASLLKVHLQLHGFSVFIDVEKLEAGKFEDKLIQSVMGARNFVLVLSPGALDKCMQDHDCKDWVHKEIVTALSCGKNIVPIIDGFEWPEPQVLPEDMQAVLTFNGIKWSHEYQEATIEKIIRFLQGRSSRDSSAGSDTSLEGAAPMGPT
Chain of Mitogen-activated protein kinase 7 (Homo sapiens) (Q13164 whole entry, looked up, the tested form may be a part): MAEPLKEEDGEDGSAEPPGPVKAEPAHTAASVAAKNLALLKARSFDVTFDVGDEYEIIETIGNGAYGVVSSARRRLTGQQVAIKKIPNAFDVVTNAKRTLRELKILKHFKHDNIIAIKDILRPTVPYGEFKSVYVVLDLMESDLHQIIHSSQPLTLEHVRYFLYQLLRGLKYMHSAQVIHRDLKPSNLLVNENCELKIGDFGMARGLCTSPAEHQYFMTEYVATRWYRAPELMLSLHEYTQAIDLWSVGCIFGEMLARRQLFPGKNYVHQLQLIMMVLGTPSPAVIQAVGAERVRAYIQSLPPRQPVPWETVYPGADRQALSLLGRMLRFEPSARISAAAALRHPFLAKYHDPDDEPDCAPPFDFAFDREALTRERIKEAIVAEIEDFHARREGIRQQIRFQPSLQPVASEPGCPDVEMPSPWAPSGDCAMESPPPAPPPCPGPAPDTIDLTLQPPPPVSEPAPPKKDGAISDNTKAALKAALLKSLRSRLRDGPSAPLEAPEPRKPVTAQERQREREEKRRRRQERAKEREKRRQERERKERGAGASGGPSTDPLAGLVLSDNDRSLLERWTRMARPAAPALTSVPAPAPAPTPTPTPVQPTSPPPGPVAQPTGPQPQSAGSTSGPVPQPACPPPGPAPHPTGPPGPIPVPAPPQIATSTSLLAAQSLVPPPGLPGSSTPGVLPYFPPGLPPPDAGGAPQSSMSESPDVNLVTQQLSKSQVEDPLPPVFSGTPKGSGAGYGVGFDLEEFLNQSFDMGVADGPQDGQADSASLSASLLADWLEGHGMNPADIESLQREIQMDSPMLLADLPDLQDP
Chain of 6-phosphogluconate dehydrogenase, decarboxylating (Homo sapiens) (P52209 whole entry, looked up): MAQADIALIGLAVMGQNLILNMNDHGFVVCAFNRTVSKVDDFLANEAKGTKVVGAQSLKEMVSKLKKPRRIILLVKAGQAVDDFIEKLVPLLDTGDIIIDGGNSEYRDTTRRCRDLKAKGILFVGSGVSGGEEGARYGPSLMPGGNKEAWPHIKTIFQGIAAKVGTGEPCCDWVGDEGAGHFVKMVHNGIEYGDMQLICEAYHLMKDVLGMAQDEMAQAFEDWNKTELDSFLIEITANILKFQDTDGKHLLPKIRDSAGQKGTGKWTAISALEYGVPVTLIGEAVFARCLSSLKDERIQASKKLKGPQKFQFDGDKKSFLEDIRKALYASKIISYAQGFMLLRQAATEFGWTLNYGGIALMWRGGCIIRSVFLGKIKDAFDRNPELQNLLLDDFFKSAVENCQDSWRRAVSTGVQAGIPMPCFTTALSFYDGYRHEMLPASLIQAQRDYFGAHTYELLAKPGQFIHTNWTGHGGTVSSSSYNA

CC1(C)O[C@@H]2C[C@H]3[C@@H]4CCC5=CC(=O)C=C[C@]5(C)[C@@]4(F)[C@@H](O)C[C@]3(C)[C@]2(C(=O)CO)O1
3.8%: nuclear beta-catenin stimulation ([6]; stimulation, at 2 µM)
7450: cell count [15, 23]
7390: cell count [15, 22]
inactive: parasite load remaining [1] 89.9% | fluorescence ratio [2] 0.99 | inhibition [3] -0.45% | inhibition [4] 4.1% | fluorescence ratio [5] 0.99 | nuclear beta-catenin stimulation ([6]; at 10 µM) -0.5% | insulin secretion stimulation [7] 3.4% | viability decrease [8] 21.8% | tube area decrease [9] 0.2% | GLP1 secretion stimulation [10] -1% | inhibition of viability [11] 8.4% | viability decrease (inhibition) [12] 34.9% | viability decrease (inhibition) [13] -6.5% | inhibition [14] 10.8% | fold change [15, 20] 0.992 | remaining NAD [16] 10 nM | luciferase signal [17] 36 AU | log fold change Tl+ flux (F380Y) 0.0424
87.8%: viability [1]
0.777: fold change [15, 21]

CN(C)CCOC(c1ccccc1)c1ccccc1
0.641 and 0.428 and 1.04: z-score [19, 27]
active: viability decrease (inhibition) [12] 57.8%
inactive: fluorescence ratio [2] 1.02 | inhibition [3] -1.19% | inhibition [4] 5.29% | fluorescence ratio [5] 0.99 | nuclear beta-catenin stimulation ([6]; at 10 µM) 0.5% | insulin secretion stimulation [7] 14.4% | viability decrease [8] -17.4% | tube area decrease [9] 1% | GLP1 secretion stimulation [10] 4.4% | inhibition of viability [11] 36.7% | viability decrease (inhibition) [13] 1% | inhibition [14] 11.2% | red/green cell ratio (normalised) [18] 1.07 | z-score [19, 26] -0.301 and 0.806 and -0.802 | remaining NAD [16] 10 nM | luciferase signal [17] 36 AU | log fold change Tl+ flux (F380Y) 0.0428
-1%: nuclear beta-catenin stimulation ([6]; stimulation, at 2 µM)
1.37: normalised cell number [18, 25]
1.28: normalised cell number [18, 24]

Fc1ccc([C@@H]2CCNC[C@H]2COc2ccc3c(c2)OCO3)cc1
-0.644 and -0.322: z-score [19, 27]
0.47: normalised cell number [18, 25]
inactive: fluorescence ratio [2] 1 | inhibition [3] -1.19% | inhibition [4] -1.64% | fluorescence ratio [5] 0.99 | nuclear beta-catenin stimulation ([6]; at 10 µM) 2.2% | insulin secretion stimulation [7] 11.8% | viability decrease [8] -148% | GLP1 secretion stimulation [10] 1.4% | inhibition of viability [11] 28.1% | viability decrease (inhibition) [12] 23% | viability decrease (inhibition) [13] 19.7% | inhibition [14] -2.44% | red/green cell ratio (normalised) [18] 0.99 | z-score [19, 26] -0.279 and -0.953 | remaining NAD [16] 10 nM | luciferase signal [17] 168 AU
active: tube area decrease [9] 46.2%
2.8%: nuclear beta-catenin stimulation ([6]; stimulation, at 2 µM)
0.48: normalised cell number [18, 24]

CCC(=O)O[C@]1(C(=O)CCl)[C@@H](C)C[C@H]2[C@@H]3CCC4=CC(=O)C=C[C@]4(C)[C@@]3(F)[C@@H](O)C[C@@]21C
6300 and 6140: cell count [15, 22]
3.8%: nuclear beta-catenin stimulation ([6]; stimulation, at 2 µM)
6030 and 7320: cell count [15, 23]
110% and 128%: viability [1]
2.64 and 1.67: fold change [15, 21]
active: log fold change Tl+ flux (F380Y) 0.112
inactive: parasite load remaining [1] 49% and 35.1% | fluorescence ratio [2] 1.01 | inhibition [3] 4.09% | inhibition [4] 2.57% | fluorescence ratio [5] 0.96 | nuclear beta-catenin stimulation ([6]; at 10 µM) 4.4% | insulin secretion stimulation [7] 8.3% | viability decrease [8] -89.8% | tube area decrease [9] 9.1% | GLP1 secretion stimulation [10] 2.1% | inhibition of viability [11] 2.9% | viability decrease (inhibition) [12] 41% | viability decrease (inhibition) [13] 15.6% | inhibition [14] 3.17% | fold change [15, 20] 1.05 and 0.839 | z-score [19, 26] 0.507 and -0.252 | remaining NAD [16] 10 nM | luciferase signal [17] 84 AU
1.67 and 0.844: z-score [19, 27]

C[C@]12C=CC(=O)C=C1CC[C@@H]1[C@@H]2[C@@H](O)C[C@@]2(C)[C@H]1CC[C@]2(O)C(=O)CO
-0.7%: nuclear beta-catenin stimulation ([6]; stimulation, at 2 µM)
1.73 and 1.43 and 1.29: fold change [15, 21]
inactive: fluorescence ratio [2] 1.02 | inhibition [3] -1.36% | inhibition [4] 0.29% | fluorescence ratio [5] 0.96 | nuclear beta-catenin stimulation ([6]; at 10 µM) -2.6% | insulin secretion stimulation [7] 1.6% | viability decrease [8] -2.7% | tube area decrease [9] 11.2% | GLP1 secretion stimulation [10] -0.5% | inhibition of viability [11] -3.5% | viability decrease (inhibition) [12] -1.5% | viability decrease (inhibition) [13] -18.8% | inhibition [14] -5.44% | fold change [15, 20] 0.93 and 0.783 and 0.847 | z-score [19, 26] 0.367 and 0.381 | remaining NAD [16] 10 nM | luciferase signal [17] 84 AU | log fold change Tl+ flux (F380Y) 0.0238
7530 and 6090 and 6580: cell count [15, 22]
-0.0179 and 1.19: z-score [19, 27]
8090 and 7780 and 7760: cell count [15, 23]

COc1ccc2c(c1)c(CC(=O)O)c(C)n2C(=O)c1ccc(Cl)cc1
1%: nuclear beta-catenin stimulation ([6]; stimulation, at 2 µM)
-0.036 and -0.235 and -0.118: z-score [19, 27]
inactive: fluorescence ratio [2] 1.02 | inhibition [3] -3.56% | inhibition [4] -2.41% | fluorescence ratio [5] 1.01 | nuclear beta-catenin stimulation ([6]; at 10 µM) 0.6% | insulin secretion stimulation [7] -1% | viability decrease [8] -52.1% | tube area decrease [9] -10.5% | GLP1 secretion stimulation [10] 1.6% | inhibition of viability [11] 0.43% | viability decrease (inhibition) [12] 10.6% | viability decrease (inhibition) [13] 3.4% | inhibition [14] -5.45% | red/green cell ratio (normalised) [18] 1.02 | z-score [19, 26] -0.268 and 0.659 and 0.23 | remaining NAD [16] 10 nM | luciferase signal [17] 36 AU | log fold change Tl+ flux (F380Y) 0.0847
0.91: normalised cell number [18, 24]
0.93: normalised cell number [18, 25]
